Screens from PubChem BioAssay.
The list is not random: actives were taken first. Their share in the collection is about 7.5%.
SMN2 splice up – increases expression of the SMN2 splice variant; AID 1458; Potency, µM (doses to about 46.1 µM), for inactives: at the highest dose activity change, positive = activation, actives largely listed as activators; HEK293 SMN2-luciferase splicing reporter, luminescence, 30-36 h; 210,000 compounds, 2.8% hits; note: % of control where 0% means no effect; nearly all actives have a fitted effect of over 55% in size
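HEK293 cells carry an SMN2 […]–luciferase reporter in which exon 7 inclusion puts luciferase in frame. Cells were plated 10-12 h before compound addition, then incubated 30-36 h at 37C. ONE-Glo luminescence was read; sodium butyrate at 4.5 mM final served as control.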
ELG1 genotoxic – inducers of genotoxicity in HEK293T ELG1-luciferase cells; HEK293T ELG1-luciferase reporter, luminescence, 16 h; 330,000 compounds, 1.3% hits; Potency, µM (series often up to 46 µM), without a hit: at the highest dose activity change, positive = activation, most hits filed as activators; note: % of control where 0% means no effect; nearly all actives have a fitted effect of over 60% in size
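Genotoxicity was scored as increased ELG1-luciferase reporter signal, measured by ONE-Glo luminescence (30 min, room temperature). Compound or vehicle exposure of the HEK293T reporter cells lasted 16 hr at 37°C.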
Rab9 prom act – activates the Rab9 promoter | Huh7 Rab9 promoter-luciferase reporter, luminescence, 24 h | Potency, µM (series often up to 9.22 µM), for inactives: at the top dose activation, negative = inhibition, hits mostly activators | 320,000 compounds, 2.8% hits | AID 485297; note: % of control where 0% means no effect; nearly all actives have a fitted effect of over 60% in size
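Luminescence read-out: Huh7 cells stably expressing Rab9-luciferase, treated 24 h with compound at 37 °C, then lysed with luciferase reagent for 10 min at ambient before reading.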
FLuc counter – counter-screen for miR-21 project: firefly luciferase inhibitors or activators; P08659; purified FLuc, Km substrates, luminescence inhibition; Potency, µM (doses to about 57.5 µM), for inactives: at the highest dose activity change, negative = inhibition, actives largely listed as inhibitors; 360,000 compounds, 6.9% hits; AID 588342;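 note: plate controls were vehicle for no effect and reference inhibitor for full effect; nearly all actives have a fitted effect of over 55% in size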
Target sequence (P08659 whole entry, looked up): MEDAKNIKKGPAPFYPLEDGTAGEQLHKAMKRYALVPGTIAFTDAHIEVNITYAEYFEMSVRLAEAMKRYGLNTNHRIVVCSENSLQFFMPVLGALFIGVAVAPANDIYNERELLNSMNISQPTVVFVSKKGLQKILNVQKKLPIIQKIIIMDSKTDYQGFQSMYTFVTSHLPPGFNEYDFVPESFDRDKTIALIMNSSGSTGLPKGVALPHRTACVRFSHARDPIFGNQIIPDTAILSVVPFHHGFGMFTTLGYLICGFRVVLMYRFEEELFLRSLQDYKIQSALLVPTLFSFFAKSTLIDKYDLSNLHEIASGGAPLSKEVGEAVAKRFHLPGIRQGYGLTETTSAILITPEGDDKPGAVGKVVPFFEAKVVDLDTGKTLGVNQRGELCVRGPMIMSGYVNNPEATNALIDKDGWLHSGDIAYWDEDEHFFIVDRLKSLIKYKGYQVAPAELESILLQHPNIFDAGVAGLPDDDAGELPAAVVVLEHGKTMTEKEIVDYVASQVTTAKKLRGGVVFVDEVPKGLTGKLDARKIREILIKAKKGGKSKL
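Purified P. pyralis luciferase (10nM final) with 10uM D-luciferin and 10uM ATP (Km levels) in 50mM Tris acetate pH 7.5, 10mM Mg acetate, 0.01% Tween-20, 0.05% BSA; qHTS 6-point titration, ~60 µM downward; luminescence read.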
NPC1 prom act – NPC1 promoter activation. 320,000 compounds, 2.4% hits. Huh7 NPC1 promoter luciferase reporter, 24 h. Potency, µM (titrated, usually from 9.22 µM), without a hit: at the highest dose activation, actives largely listed as activators; note: % of control where 0% means no effect; nearly all actives have a fitted effect of over 60% in size
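Luminescence read-out of NPC1 promoter-driven luciferase in stably transfected Huh7 cells; compounds delivered in DMSO and left 24 h at 37C, 5% CO2, qHTS titration format.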
KinaseGlo FLuc – blocks Kinase-Glo luciferase, a counter-screen artifact; Potency, µM (top dose mostly 38.3 µM), without a hit: top-dose activity change, negative = inhibition, hits mostly inhibitors; Q27757; 200,000 compounds, 0.28% hits; Kinase-Glo luciferase, ATP luminescence, 8 min; note: % is set by controls: 0 for no effect and ±100 for the full control effect; nearly all actives have a fitted effect of over 60% in size
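Light output from Kinase-Glo luciferase with luciferin and 10 uM ATP in 50 mM imidazole pH 7.2, KCl, MgCl2, Tween 20, BSA; compound pin-delivered, 8-min ambient incubation, then luminescence read.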
* = called active by the depositor; ? = inconclusive; . = not tested or not shown; [ ] = dose if it differs, or a comment. Calls come from the whole dose curve; as a rule, active = well fitted curve in the direction sought with a large enough effect; inconclusive = small, poorly fitted or top-dose-only effect, or another doubt; inactive = no such curve, though single readings can be large; an effect the other way counts as inactive or inconclusive. Potency is the fitted concentration of half-maximal effect.

SMILES | SMN2 splice up | ELG1 genotoxic | Rab9 prom act | FLuc counter | NPC1 prom act | KinaseGlo FLuc
COc1cc(C(=O)Nc2cccc(S(=O)(=O)NCc3ccco3)c2)cc(OC)c1OC | . | 7% | -3% | 1% | -3% | .
O=C(Nc1nsc(-c2ccccc2)n1)c1ccc(F)cc1 | ? | ? | 2.2µM* | 9.5µM* | 3.5µM* | -8%
COc1ccc(CNc2nc(-c3ccc(OC)cc3)cc(C(F)(F)F)n2)cc1 | -29% | . | . | 0% | . | .
Cc1ccn2c(=O)cc(COc3cccc(NC(=O)Nc4cccc(Cl)c4C)c3)nc2c1 | . | . | . | -2% | . | .
CC(=O)Nc1ccc2nc(-c3ccccc3)cn2c1 | 2.5µM* | 5.8µM* | 1.1µM* | 2.1µM* | 1µM* | -14%
O=C(CSc1nnc(SCc2ccc(Cl)cc2)s1)N/N=C/c1c(Cl)cccc1Cl | -7% | 6% | 5% | -9% | 13% | -1%
CC(=O)Nc1ccc(-c2csc(NNC(=O)c3ccccc3)n2)cc1 | -1% | -1% | 19% | 4% | -1% | 4%
CCOc1cccc2oc(-c3ccccc3Cl)cc(=O)c12 | . | . | . | . | . | -21%[39.9 µM]
Cc1ccc(CNC(=O)Cc2noc3ccccc23)cc1 | . | ? | 1.8µM* | 6.7µM* | 0.89µM* | 1%
CCN(CC)S(=O)(=O)c1ccc(C)c(C(=O)Oc2cccc(-c3cnc4ccccc4n3)c2)c1 | 18µM* | 15% | ? | 0% | ? | 2%
CC(=O)Nc1nnc(SCC(=O)NC2CCCC2)s1 | . | -10% | 0% | 2% | -5% | .
O=C(/C=C/c1cnc2ccccc2n1)NC12CC3CC(CC(C3)C1)C2 | 10µM* | ? | 3.2µM* | 1.7µM* | 3.5µM* | -1%
Cc1ccc(NC2c3ncccc3C(=O)N2c2ccccc2C)cc1C (stereo not drawn) | -3% | 1% | -4% | 24µM* | 5% | -1%
O=C(OCc1nnc(-c2ccccc2)o1)c1ccco1 | -11% | 5% | 1% | 24µM* | 5% | -23%
CC1(CC(=O)N/N=C/c2ccc(-c3ccc(Cl)cc3)o2)OCCO1 | 9% | 7% | 13% | 3.4µM* | 8% | -3%
COc1cccc2c1cc1c(=O)n(CC(=O)NCc3ccco3)nc(C)n12 | -3% | . | . | -5% | . | .
O=C(c1cc2ccccc2oc1=O)N(Cc1ccc(F)cc1)C1CCS(=O)(=O)C1 (stereo not drawn) | . | ? | 3.2µM* | 19µM* | ? | .
O=C(NCc1ccccc1)C1CCN(C(=O)c2cnn(-c3ccccc3)c2-n2cccc2)CC1 | -20% | . | . | -8% | . | .
COc1ccc(OC)c(CCNC(=O)CCCn2c(=O)c3cccn3c3ccccc32)c1 | . | . | . | 5% | . | .
C(=N\n1cnnc1)/c1cccc(OCCOc2ccccc2)c1 | 11µM* | 5% | 1.4µM* | ? | 2.8µM* | -3%
COc1cccc2c(N/N=C/c3ccccc3)cc(C)nc12 | . | -1% | -5% | 2% | 0% | .
CCc1ccc(NC(=O)c2noc3c2CCCCC3)cc1 | 10µM* | ? | 0.63µM* | 2.1µM* | 0.71µM* | 8%
CCCCOC(=O)c1ccc(NC(=O)c2cc3c(=O)n4cccc(C)c4nc3n2C)cc1 | . | . | . | 5% | . | .
COc1ccc(CCNC(=O)Cn2cc(S(=O)(=O)Cc3ccccc3F)c3ccccc32)cc1OC | . | . | . | -4% | . | .
COc1ccc(-c2c(C)nc3c(-c4ccc(F)cc4)cnn3c2N)cc1 | . | ? | 0.45µM* | 0.85µM* | 0.5µM* | .
SMILES | SMN2 splice up | ELG1 genotoxic | Rab9 prom act | FLuc counter | NPC1 prom act | KinaseGlo FLuc
CC(=O)c1c(C)nc(Nc2nc3ccccc3s2)nc1C | . | ? | ? | 0.76µM* | ? | .
CCn1ccc(C(=O)Nc2ccc3c(c2)CCC3)n1 | . | ? | 1µM* | 3µM* | 1µM* | .
O=C(N/N=C/c1cccc(Br)c1)c1ccc(Cn2cc(Br)cn2)o1 | -16% | 2% | -3% | 13µM* | 2% | -1%
Cc1ccc(O)c(C(=O)CC(=O)c2ccc(Cl)cc2)c1 | . | ? | ? | 24µM* | 15% | .
Cc1ccc(S(=O)(=O)c2nc(-c3ccco3)oc2SCc2ccccc2Cl)cc1 | -3% | . | . | -2% | . | .
Cc1ccc(NC(=O)Cn2ccn(-c3ccccc3)c(=O)c2=O)cc1 | . | . | . | 2% | . | .
COc1ccc(-c2nc(SCC(=O)c3ccc(Br)cc3)n[nH]2)cc1 | -13% | . | . | 1% | . | .
CCC(=O)N(CCC1(c2ccccc2OC)CCOC(C(C)C)C1)Cc1ccco1 (stereo not drawn) | . | -9% | -1% | -1% | 2% | .
COc1cc(SC)ccc1C(=O)Nc1cccc(C)n1 | 11µM* | ? | 2µM* | 3.4µM* | ? | -4%
Cc1cccc(-n2c(C)cc(/C=C3\NC(=O)NC3=O)c2C)c1 | . | ? | 24% | 6.7µM* | 20% | .
O=C(NN1C(=O)/C(=C/C=C/c2ccco2)SC1=S)c1ccccc1O | . | 2% | -3% | 19µM* | 2% | .
O=C(Nc1ccc2c(c1)OCO2)C(c1ccc(Cl)cc1)N1CCC2(CC1)OCCO2 (stereo not drawn) | -4% | 1% | 18% | -1% | -5% | -1%
O=C(COC(=O)/C=C/c1ccc([N+](=O)[O-])cc1)NNC(=O)c1ccccc1 | . | 1% | . | . | . | .
Oc1ccc(/C=N/Nc2nn3cnnc3c3ccccc23)cc1 | . | 1% | 2% | 9.5µM* | ? | .
CC(C)(C)c1ccc(NC(=O)COc2ccc(-n3ccnc3)cc2)cc1 | . | -4% | -23% | 15µM* | 0% | -4%
Brc1ccc(/C=N/c2nc3ccccc3n2CCN2CCOCC2)cc1 | 8% | 2% | -1% | 24µM* | -2% | 2%
CCOC(=O)c1cnc(Nc2ccc(OCC)cc2)nc1C | 8% | ? | 25% | ? | ? | -1%
Cc1ccc2oc3c(c(=O)c2c1)C(c1ccccc1F)N(c1ccccn1)C3=O (stereo not drawn) | -2% | . | . | 1% | . | .
Cc1ccc(-c2cc(C(=O)Nc3ccccc3C)c3ccccc3n2)o1 | 1% | 1% | -3% | 8.5µM* | -6% | -2%
Cc1cc(C(=O)COC(=O)c2ccc[nH]c2=O)c(C)n1CCc1ccc(F)cc1 | 2% | -3% | -1% | 0% | -2% | -1%
O=C(Nc1ccccc1Br)c1ccc(OC(=S)N2CCOCC2)cc1 | . | -4% | -2% | -6% | -7% | -2%
Cc1ccc2nc(-c3ccc(C)s3)c(Nc3ccc4c(c3)OCCO4)n2c1 | 13µM* | . | . | ? | . | .
COC(=O)c1c(-c2ccncc2)csc1NC(=O)c1ccoc1C | 11µM* | ? | 2µM* | 8.5µM* | 2.8µM* | 2%
Cc1cccn2c(=O)nc(SCC(=O)c3ccccc3)nc12 | . | 21µM* | 18% | -2% | 17% | .
Nc1nn2c(-c3ccccc3)cc(=O)[nH]c2c1N=Nc1ccc(Br)cc1 | -58% | -13% | 2% | 21µM* | -1% | 0%
Cc1cccc(NC(=O)CCC(=O)N/N=C/c2ccc(O)cc2O)c1 | . | 8% | -4% | -3% | -8% | .
